In the supplement of paper PMC13380429:

These compounds were tested on Vero E6 infected with SARS-CoV-2 (assay: inhibition of SARS-CoV-2 cytopathic effect; higher = more antiviral protection, active = above 15). Settings: 833.33 nM; 48 h.

SMILES | inhibition of SARS-CoV-2 cytopathic effect
Clc1cc(Cl)c(OCC#CI)cc1Cl [haloprogin] | 4.17% (inactive)
N#C[C@H](O[C@@H]1O[C@H](CO[C@@H]2O[C@H](CO)[C@@H](O)[C@H](O)[C@H]2O)[C@@H](O)[C@H](O)[C@H]1O)c1ccccc1 [amygdalin] | -1.12% (inactive)
CC(=O)SC[C@@H](C)C(=O)N1CCC[C@H]1C(=O)N[C@@H](Cc1ccccc1)C(=O)O [alacepril] | -1.33% (inactive)
Cc1ccc(-n2nc(C(C)(C)C)cc2NC(=O)NCc2cc(F)ccc2Oc2ccc3c(cnn3CCO)c2)cc1 [pexmetinib] | 5.81% (inactive)
CC(C)NCC(O)COc1cccc2[nH]c3ccccc3c12 (stereo not given) [carazolol] | 0% (inactive)
CCOC(=O)Nc1cc(-c2ccc(C)c(NS(C)(=O)=O)c2)nn2c(C)nnc12 [bromosporine] | -0.48% (inactive)
FC(F)(F)c1cc(CO[C@H]2CCCN[C@H]2c2ccccc2)cc(C(F)(F)F)c1 | -6.64% (inactive)
Cc1cc(Cl)ccc1OCCCC(=O)NO [droxinostat] | 1.7% (inactive)
CC1(C)[C@H](C(=O)O)N2C(=O)C[C@H]2S1(=O)=O [sulbactam] | -0.56% (inactive)
CCc1nn(CCO)c(CC)c1Oc1cc(C#N)cc(C#N)c1 [lersivirine] | 0.87% (inactive)
Cc1cc(=O)n(-c2ccccc2)[nH]1 [N-demethylantipyrine] | -2.77% (inactive)
C/C(=N\Nc1nnc2c(n1)[nH]c1c(C)cccc12)c1ccccn1 | 1.06% (inactive)
Cc1ccc(Cl)cc1N(CC(=O)Nc1c(F)cccc1F)S(C)(=O)=O | 0.27% (inactive)
O=C(O)C1(C(=O)O)CCC1.[NH2-].[NH2-].[Pt+2] [carboplatin] | 9.87% (inactive)
O=C(O)c1cc(N2N=C(C(F)(F)F)/C(=C/c3ccc(-c4ccccc4)o3)C2=O)ccc1Cl | 0.57% (inactive)
CCCCC(CC)CNC(=N)NC(=N)NCCCCCCNC(=N)NC(=N)NCC(CC)CCCC (stereo not given) [alexidine] | -6.06% (inactive)
C[C@H](Cc1ccc(O)c(O)c1)[C@@H](C)Cc1ccc(O)c(O)c1 [masoprocol] | -1.7% (inactive)
O=C1C=Cc2cc(Br)ccc2C1=O [bonaphthone] | -1.56% (inactive)

SMILES | inhibition of SARS-CoV-2 cytopathic effect
COc1ccc(C2CNC(=O)NC2)cc1O[C@H]1C[C@@H]2CC[C@H]1C2 [atizoram] | -0.02% (inactive)
Cc1ccc2cc(-c3c(C)ccc(C(=O)c4c(-c5ccccc5)n(C)n(-c5ccccc5)c4=O)c3N)ccc2n1 | 2.1% (inactive)
O=C(Cc1ccc(Cl)c(Cl)c1)N1CCCC[C@@H]1CN1CCCC1 | -0.63% (inactive)
COc1ccc2cc3[n+](cc2c1OC)CCc1cc2c(cc1-3)OCO2 [berberine] | -3.86% (inactive)
Oc1nc(-c2ccc(C(F)(F)F)cc2)nc2c1CSCC2 | 2.58% (inactive)
NCC1(CC(=O)O)CCCCC1 [gabapentin] | 0.15% (inactive)
CCn1c(-c2nonc2N)nc2cncc(C(=O)N3CC[C@H](N)C3)c21 | -3.28% (inactive)
O=C1[O][SbH]23[O]C(=O)C([O]2)C2[O][SbH]4([O]C(=O)C([O]4)C1[O]3)[O]C2=O [antimonyl] | 0.19% (inactive)
COc1ccc(-c2nc(-c3ccc(-c4cccc(Cl)c4)o3)[nH]c2-c2ccc(OC)cc2)cc1 [neurodazine] | 5.51% (inactive)
O=C(O)C(Cc1ccccc1[N+](=O)[O-])=NNc1nc(-c2ccc(Cl)c(Cl)c2)cs1 | 3.78% (inactive)
C[N+]12CCCCC1CCC(=C(c1cccs1)c1cccs1)C2 (stereo not given) [tiquizium] | -2.14% (inactive)
O=C(O)CCCCC(CCSCc1ccccc1)SCc1ccccc1 (stereo not given) | 0.34% (inactive)
COC(=O)[C@H](c1ccccc1Cl)N1CCc2sccc2C1 [clopidogrel] | -3.38% (inactive)
CCCCC1=NC2(CCCC2)C(=O)N1Cc1ccc(-c2ccccc2-c2nnn[nH]2)cc1 [irbesartan] | 1.9% (inactive)
CCCCCCCCCCCCCCSCC(=O)O [tetradecylthioacetic-acid] | -4.9% (inactive)
COc1c(N2C[C@@H]3CCCN[C@@H]3C2)c(F)cc2c(=O)c(C(=O)O)cn(C3CC3)c12 [moxifloxacin] | 0.76% (inactive)
CC(C)(F)C[C@H](N[C@@H](c1ccc(-c2ccc(S(C)(=O)=O)cc2)cc1)C(F)(F)F)C(=O)NC1(C#N)CC1 [odanacatib] | -1.8% (inactive)
